# Sampled rows, rich in hits. Any-hit rate of the full collection: about 3.9%.
# Tb PFK inh – qHTS Assay to Find Inhibitors of T. brucei phosphofructokinase; 330,000 tested, 0.17% active; T. brucei PFK, ADP-Glo luminescence; AID 485367, 2010; ATP-dependent 6-phosphofructokinase (Trypanosoma brucei brucei), O15648; Potency, µM (doses to about 57.5 µM), for inactives: top-dose activity, negative = inhibition, hits mostly inhibitors;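 further: potency means the concentration at half of the fitted maximal effect; 0% = uninhibited 1x PFK enzyme wells and -100% = no-enzyme wells; nearly all actives have a fitted effect of over 60% in size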
#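 Luminescent ADP detection (ADP-Glo, two-step: ATP depletion then ADP-to-ATP conversion for luciferase) reported PFK activity after 45 min room-temperature reaction of 1.25 nM enzyme with 0.5 mM F6P and 0.1 mM ATP at pH 8.0.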
# PLK1 PBD inh – qHTS for Inhibitors of PLK1-PDB (polo-like kinase 1 - polo-box domain): Primary Screen; Serine/threonine-protein kinase PLK1 (Homo sapiens), P53350; AID 720504, 2013; Potency, µM, for the others: max response, negative = inhibition, hits mostly inhibitors; 360,000 tested, 2.8% active; Plk1 PBD binding of FITC phosphopeptide, fluorescence polarization; further: potency means the concentration at half of the fitted maximal effect; series mostly up to about 57 µM; on the % scale 0 is the no-effect control and ±100 the full control effect; nearly all actives have a fitted effect of over 65% in size
# VDR inhibitor – Inhibitors of the vitamin D receptor (VDR): qHTS; 400,000 tested, 0.93% active; Vitamin D3 receptor (Homo sapiens), P11473; VDR-SRC2-3 peptide fluorescence polarization, 2 h; Potency, µM, for inactives: max response, negative = inhibition, hits mostly inhibitors; AID 504847, 2011; further: potency means the concentration at half of the fitted maximal effect; on the % scale 0 is the no-effect control and ±100 the full control effect
# Target sequence (P11473 whole entry, looked up): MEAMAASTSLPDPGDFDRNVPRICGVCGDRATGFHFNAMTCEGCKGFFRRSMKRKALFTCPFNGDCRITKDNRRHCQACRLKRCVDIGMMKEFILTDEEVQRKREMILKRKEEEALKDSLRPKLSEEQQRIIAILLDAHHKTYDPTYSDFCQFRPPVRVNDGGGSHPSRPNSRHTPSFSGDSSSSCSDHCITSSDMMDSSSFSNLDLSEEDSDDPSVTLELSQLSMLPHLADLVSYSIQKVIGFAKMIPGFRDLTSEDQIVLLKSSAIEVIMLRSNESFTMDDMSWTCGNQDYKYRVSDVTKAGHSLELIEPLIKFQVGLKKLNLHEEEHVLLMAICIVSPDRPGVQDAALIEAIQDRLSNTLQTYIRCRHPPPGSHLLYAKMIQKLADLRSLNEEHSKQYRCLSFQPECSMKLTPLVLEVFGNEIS
#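 Signal is fluorescence polarization, reporting how far test compounds block the interaction of VDR with the SRC2-3 coregulator peptide after a 2 h room-temperature incubation.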
# BRCA1 expr act – qHTS Assay to Identify Small Molecule Activators of BRCA1 Expression; MCF7-BRCA1-FFLuc reporter, luminescence, 48 h; response scale: scaled: vehicle 0%, 10 µM genistein 100%; Potency, µM (doses to about 46.1 µM), inactives show top-dose activation, most hits filed as activators; 380,000 tested, 1.1% active; further: potency means the concentration at half of the fitted maximal effect; nearly all actives have a fitted effect of over 80% in size
#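 48 h compound treatment of MCF7-BRCA1-FFLuc cells (phenol-red free MEM, 37 °C), then 15 min with luciferase substrate and luminescence imaging.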
# USP1-UAF1 confirm – Inhibitors of USP1/UAF1: Hit Validation in Primary Assay; Ub-Rhodamine cleavage, fluorescence kinetic read; 50 tested, 50% active; shares compounds with VDR inhibitor; Potency, µM (highest dose often 56.8 µM), for the others: at the top dose activity change, negative = inhibition, actives largely listed as inhibitors
# VDR confirm – qHTS for Inhibitors of the vitamin D receptor (VDR): Hit Validation in Primary Screen | VDR-coactivator inhibition assay, qHTS confirmation | shares compounds with VDR inhibitor | Potency, µM, usual class: inhibitors | AID 602199, 2012 | 840 tested, 89% active; further: potency means the concentration at half of the fitted maximal effect
# VDR FP – qHTS for Inhibitors of the vitamin D receptor (VDR): Hit Validation using a Fluorescein Assay. shares compounds with VDR inhibitor. VDR-coactivator binding, fluorescein fluorescence polarization. Potency, µM (titrated, usually from 57.1 µM), inactives show at the top dose activity change, negative = inhibition, usual class: inhibitors. 840 tested, 48% active; further: potency means the concentration at half of the fitted maximal effect
# VDR bla – qHTS for Inhibitors of the vitamin D receptor (VDR): Hit Validation using a Beta-Lactamase Assay; 840 tested, 23% active; Potency, µM (titrated, usually from 46.1 µM), inactives show at the highest dose activity change, negative = inhibition, hits mostly inhibitors; shares compounds with VDR inhibitor; VDR beta-lactamase reporter cells, FRET ratio; cells co-treated with VDR agonist LG190178; further: potency means the concentration at half of the fitted maximal effect; on the % scale 0 is the no-effect control and ±100 the full control effect
# VDR viability – qHTS for Inhibitors of the vitamin D receptor (VDR): Hit Validation using a Cytotoxicity Assay. shares compounds with VDR inhibitor. cytotoxicity counter-screen, cell viability, qHTS. Potency, µM (titrated, usually from 48.3 µM), inactives show top-dose activity change, negative = cytotoxicity, hits mostly cytotoxic. 840 tested, 18% active. AID 602204, 2012;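 further: potency means the concentration at half of the fitted maximal effect; plate controls were DMSO for no effect and high-concentration cycloheximide for full effect; nearly all actives have a fitted effect of over 75% in size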
# * = called active by the depositor; ? = inconclusive; . = no result given; [ ] = another dose, or the depositor's remark. The call rests on the fitted dose curve; in most records, active means well fitted curve in the direction sought with a large enough effect; inconclusive means small, poorly fitted or top-dose-only effect, or another doubt; inactive means no such curve, though single readings can be large; an effect the other way counts as inactive or inconclusive.
SMILES,Tb PFK inh,PLK1 PBD inh,VDR inhibitor,BRCA1 expr act,VDR confirm,VDR FP,VDR bla,VDR viability,others
COc1ccc(N=Cc2nc(-c3ccccc3)oc2OC(=O)c2ccccc2)cc1,-2%,?,40µM*,6.3µM*,9.5*,?,2%,6%,
COc1ccc(C(=O)c2cn(Cc3ccccc3)c3ccccc3c2=O)cc1OC,.,.,-9%,.,.,.,.,.,
O=S(=O)(NC1CC2CCC1C2)c1ccc(Br)cc1 (centres undefined),2%,-9%,-23%,-2%,.,.,.,.,
COc1cccc(NC(=O)Nc2ccc3c(c2)CCC3)c1,-1%,-5%,10%,?,.,.,.,.,
CCCOc1ccc(Cl)cc1/C=C1/C(=O)ON=C1C,-21%,2.4µM*,25µM*,-29%,11*,3.5µM*,13%,?,
Cc1ccc(Cl)c(OCC(=O)OCC(=O)c2ccc[nH]2)c1,0%,3%,11%,3%,.,.,.,.,
CNC(=O)c1nnsc1S(=O)c1ccc(Cl)cc1 (centres undefined),-17%,0.95µM*,5.6µM*,66%,3.8*,4.5µM*,16µM*,?,
O=C(NC1(O)C(=O)c2ccccc2C1=O)c1ccccc1,12%,-12%,?,-15%,1*,1µM*,6%,12%,
CCOC(=O)c1c(-c2ccccc2)csc1NC(=O)c1nc(S(=O)(=O)CC)ncc1Cl,.,.,18µM*,.,3.2*,?,4.6µM*,21µM*,
Cc1ccc(C(=O)/C=C/c2cc(Br)cc(Br)c2O)o1,0%,27µM*,8.9µM*,-58%,3.8*,?,?,-17%,
O=C(Cc1csc(NC(=O)Nc2ccc(Cl)cc2)n1)NC1CCCC1,2%,-1%,1%,-26%,.,.,.,.,
O=C(Nc1nc(OCCN2CCCC2=O)cnc1/C=C\c1ccccc1)c1cc2ccccc2s1,.,-10%,.,-40%,.,.,.,.,
C#CCOc1ccc(/C=C2/C(=O)ON=C2C)cc1Cl,-5%,2.1µM*,45µM*,-2%,6*,?,-3%,9%,
Cc1ccc(CN2C(=O)C(=O)c3cc(Br)cc(C)c32)cc1,.,.,18µM*,.,7.1*,10µM*,-10%,-2%,
Cc1ccc(S(=O)(=O)N2CCN(c3nc(-c4ncco4)nc4ccccc34)CC2)cc1,.,.,?,-30%,.,.,.,.,
CCC(=O)N1c2ccccc2CC1C(=O)NCc1ccccc1Cl (centres undefined),.,.,5%,.,.,.,.,.,
COc1ccc(Cn2cccc(NC(=O)Nc3cccc(OC)c3)c2=O)cc1,-5%,2%,2%,18%,.,.,.,.,
CNC(=O)c1ccc(NC(=O)COc2ccc(-c3nn(C)c(=O)c4ccccc34)cc2)cc1,.,.,-5%,4%,.,.,.,.,
COc1cc(-c2cc(C(=O)Nc3cc(S(=O)(=O)N4CCOCC4)ccc3O)c3ccccc3n2)cc(OC)c1OC,-5%,17µM*,?,-28%,?,32µM*,1%,29%,
CCCc1nnc(N2C(=O)c3oc4ccc(F)cc4c(=O)c3C2c2ccc(C(=O)OC)cc2)s1 (centres undefined),.,.,5%,.,.,.,.,.,
Cc1ccc(C2(C)NC(=O)N(CC(=O)Nc3nc(-c4ccccn4)cs3)C2=O)cc1 (centres undefined),-24%,4.2µM*,?,-85%,11*,?,?,-16%,
O=C(NC1CCCCCC1)C(=S)N1CCOCC1,-16%,5.3µM*,18µM*,10%,21*,?,-4%,22%,
CCOC(=O)c1ccc(N=Cc2nc(-c3ccccc3)oc2OC(C)=O)cc1,?,4.7µM*,18µM*,12%,4.2*,?,2%,-9%,
CC(C)NC(=O)N1Cc2cc(C(=O)NC3CCCC3)nc(-c3cccc(-c4cccnc4)c3)c2[C@@H]1CCO,.,-9%,.,-34%,.,.,.,.,
Cc1cccc(Nc2nc(-c3ccc(O)cc3O)cs2)n1,3%,-6%,-4%,?,.,.,.,.,
SMILES,Tb PFK inh,PLK1 PBD inh,VDR inhibitor,BRCA1 expr act,VDR confirm,VDR FP,VDR bla,VDR viability,others
CCOc1ccccc1NC(=O)c1nc(S(=O)(=O)Cc2ccccc2)ncc1Cl,-16%,?,11µM*,-67%,6.7*,3.2µM*,6.5µM*,8.2µM*,
O=[N+]([O-])c1ccc(-n2nnnc2-c2ccccc2)c([N+](=O)[O-])c1,1%,-24%,-21%,-90%,.,.,.,.,
COc1ccc(C(=O)Oc2c(Sc3ccccc3)c(C)nn2-c2ccccc2)cc1OC,.,.,-29%,.,.,.,.,.,
N#CC1=C(N)C(C#N)(C#N)C(c2cccnc2)C2CN(C(=O)OCc3ccccc3)CC=C12 (centres undefined),-2%,-28%,20µM*,-15%,12*,?,6%,-8%,
COc1cc(OC)c2cc[nH]c2c1,0%,5%,3%,-4%,.,.,.,.,
O=C1C=CC(=O)N1c1ccccn1,.,-14%,-1%,-4%,.,.,.,.,
Cc1cc(C(=O)OCC(=O)N2CCCC2)c2ccccc2n1,3%,-5%,-14%,-1%,.,.,.,.,
COc1cc(C(=O)Nc2nnc(CC(C)(C)C)s2)cc(OC)c1OC,.,.,8%,.,.,.,.,.,
O=C(COC(=O)c1ccccc1OCc1cccc(Br)c1)Nc1ccc(Br)cc1,.,.,.,-9%,.,.,.,.,
CCC(C)NC(=O)C1CC(=O)N(CCc2ccc(F)cc2)C1 (centres undefined),2%,-24%,-9%,-17%,.,.,.,.,
Nc1cc(S(=O)(=O)Nc2ccccc2Cl)ccc1N1CCCCC1,-7%,2.4µM*,?,15%,7.1*,7.1µM*,-26%,-27%,

# Screening results: PubChem, National Center for Advancing Translational Sciences (NCATS)
